Results reported in the supplement of paper PMC11732987, “Enantioselective OTUD7B fragment discovery through chemoproteomics screening and high-throughput optimisation” (Communications Chemistry, 2025).

Columns and labels:
Test in all cases: log2 ratio of Biotin-Ahx-Ub-VS probe labelling (fragment/DMSO); higher = less target engagement (more negative = stronger competition), active = hit call of the paper (q ≤ 0.05, log2 ratio ≤ -1)
Details in all cases: compound concentration: 200 uM; treatment time: 3 h
USP42 = target: T1, USP42 (UniProt Q9H9J4)
T1 sequence (whole entry): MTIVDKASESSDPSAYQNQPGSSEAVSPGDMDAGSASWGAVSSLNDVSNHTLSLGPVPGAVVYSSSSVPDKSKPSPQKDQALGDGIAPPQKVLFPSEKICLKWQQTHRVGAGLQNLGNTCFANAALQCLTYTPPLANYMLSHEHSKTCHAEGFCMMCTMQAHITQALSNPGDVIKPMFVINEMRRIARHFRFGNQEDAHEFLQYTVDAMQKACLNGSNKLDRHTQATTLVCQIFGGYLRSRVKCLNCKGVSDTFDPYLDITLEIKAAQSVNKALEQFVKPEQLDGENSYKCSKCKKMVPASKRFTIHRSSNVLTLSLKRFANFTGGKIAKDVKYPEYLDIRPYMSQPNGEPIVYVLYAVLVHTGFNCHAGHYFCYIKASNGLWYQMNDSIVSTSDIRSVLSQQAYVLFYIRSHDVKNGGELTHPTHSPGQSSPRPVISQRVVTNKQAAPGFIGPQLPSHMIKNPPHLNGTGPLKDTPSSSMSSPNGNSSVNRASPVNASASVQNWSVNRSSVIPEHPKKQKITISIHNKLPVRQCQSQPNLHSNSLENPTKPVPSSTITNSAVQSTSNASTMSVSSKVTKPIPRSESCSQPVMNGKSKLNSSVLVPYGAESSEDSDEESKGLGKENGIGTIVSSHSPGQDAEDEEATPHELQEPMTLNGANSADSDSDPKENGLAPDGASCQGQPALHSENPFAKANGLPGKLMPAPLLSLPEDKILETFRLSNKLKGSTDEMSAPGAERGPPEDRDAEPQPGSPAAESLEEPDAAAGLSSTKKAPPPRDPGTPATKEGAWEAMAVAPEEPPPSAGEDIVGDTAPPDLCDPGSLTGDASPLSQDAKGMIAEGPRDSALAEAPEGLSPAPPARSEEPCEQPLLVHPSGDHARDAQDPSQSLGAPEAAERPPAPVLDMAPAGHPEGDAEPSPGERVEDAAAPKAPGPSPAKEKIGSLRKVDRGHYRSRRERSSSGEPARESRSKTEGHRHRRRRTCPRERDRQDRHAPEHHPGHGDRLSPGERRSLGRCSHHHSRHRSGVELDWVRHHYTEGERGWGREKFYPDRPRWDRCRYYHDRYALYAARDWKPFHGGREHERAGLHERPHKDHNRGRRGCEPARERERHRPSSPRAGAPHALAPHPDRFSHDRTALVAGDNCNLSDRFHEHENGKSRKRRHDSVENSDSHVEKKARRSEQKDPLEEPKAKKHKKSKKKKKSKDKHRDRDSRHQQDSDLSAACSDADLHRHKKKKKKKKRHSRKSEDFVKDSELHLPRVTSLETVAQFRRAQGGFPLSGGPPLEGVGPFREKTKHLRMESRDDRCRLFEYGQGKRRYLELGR
How it was run: (§1)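 Fragment (200 µM) or vehicle was incubated for 3 h with triplicate HEK293T lysate samples of 495 µg, which were then treated with Biotin-Ahx-Ub-VS at 0.5 µM final for 1 h. Labelled DUBs were enriched on NeutrAvidin, digested with LysC and trypsin, and analysed by diaPASEF LC-MS/MS. Values are average log2 fragment/vehicle ratios from an unpaired t-test on global-median-normalised Spectronaut label-free quantities, using proteins with ≥2 unique peptides.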

USP46 = USP46 (UniProt P62068)
USP46, sequence (P62068 whole entry): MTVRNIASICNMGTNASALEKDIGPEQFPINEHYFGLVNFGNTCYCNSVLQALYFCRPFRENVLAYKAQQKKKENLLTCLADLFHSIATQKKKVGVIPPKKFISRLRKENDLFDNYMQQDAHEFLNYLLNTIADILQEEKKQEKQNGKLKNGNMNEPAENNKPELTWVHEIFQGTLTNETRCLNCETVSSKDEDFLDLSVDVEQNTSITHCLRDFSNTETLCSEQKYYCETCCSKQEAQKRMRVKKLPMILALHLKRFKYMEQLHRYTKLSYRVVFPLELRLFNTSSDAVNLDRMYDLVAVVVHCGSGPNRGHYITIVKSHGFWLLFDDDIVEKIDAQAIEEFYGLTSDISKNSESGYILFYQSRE
How it was run: as §1

USP47 = target: T2, USP47 (UniProt Q96K76)
T2 sequence (whole entry): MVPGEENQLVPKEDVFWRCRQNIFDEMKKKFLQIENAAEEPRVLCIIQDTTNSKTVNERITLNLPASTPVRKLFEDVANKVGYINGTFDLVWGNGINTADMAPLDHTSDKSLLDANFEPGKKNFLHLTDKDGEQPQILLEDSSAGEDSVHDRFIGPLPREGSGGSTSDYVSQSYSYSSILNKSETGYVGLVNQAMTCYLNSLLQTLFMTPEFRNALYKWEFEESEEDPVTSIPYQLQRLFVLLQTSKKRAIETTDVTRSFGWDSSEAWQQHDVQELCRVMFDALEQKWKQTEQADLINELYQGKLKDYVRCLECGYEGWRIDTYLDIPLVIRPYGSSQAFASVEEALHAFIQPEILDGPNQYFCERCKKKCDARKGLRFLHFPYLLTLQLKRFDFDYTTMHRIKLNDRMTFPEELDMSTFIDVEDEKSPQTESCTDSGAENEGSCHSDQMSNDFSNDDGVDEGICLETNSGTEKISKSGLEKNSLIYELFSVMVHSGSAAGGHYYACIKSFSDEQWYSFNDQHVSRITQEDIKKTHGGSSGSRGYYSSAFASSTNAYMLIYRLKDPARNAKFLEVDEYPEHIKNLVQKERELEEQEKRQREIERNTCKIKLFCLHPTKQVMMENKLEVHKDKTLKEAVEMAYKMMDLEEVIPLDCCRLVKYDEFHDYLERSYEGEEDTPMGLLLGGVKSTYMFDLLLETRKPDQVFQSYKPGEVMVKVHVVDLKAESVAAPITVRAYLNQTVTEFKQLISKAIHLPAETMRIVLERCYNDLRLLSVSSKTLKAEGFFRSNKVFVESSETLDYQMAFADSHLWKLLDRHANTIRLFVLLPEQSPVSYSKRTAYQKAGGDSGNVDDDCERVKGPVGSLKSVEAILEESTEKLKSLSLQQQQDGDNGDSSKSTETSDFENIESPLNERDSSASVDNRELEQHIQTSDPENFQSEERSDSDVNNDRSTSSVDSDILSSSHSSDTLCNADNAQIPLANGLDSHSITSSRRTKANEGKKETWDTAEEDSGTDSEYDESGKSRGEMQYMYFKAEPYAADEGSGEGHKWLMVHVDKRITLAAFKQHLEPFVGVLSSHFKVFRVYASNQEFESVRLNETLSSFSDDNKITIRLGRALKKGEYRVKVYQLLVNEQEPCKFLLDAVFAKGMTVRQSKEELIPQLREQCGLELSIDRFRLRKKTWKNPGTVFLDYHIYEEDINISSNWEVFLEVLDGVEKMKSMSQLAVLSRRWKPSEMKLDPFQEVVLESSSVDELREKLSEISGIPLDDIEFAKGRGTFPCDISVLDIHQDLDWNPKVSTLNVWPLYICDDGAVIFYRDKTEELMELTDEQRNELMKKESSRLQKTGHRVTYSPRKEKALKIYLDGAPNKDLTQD
How it was run: as §1

USP48 = target: T3, USP48 (UniProt Q86UV5)
T3 sequence (whole entry): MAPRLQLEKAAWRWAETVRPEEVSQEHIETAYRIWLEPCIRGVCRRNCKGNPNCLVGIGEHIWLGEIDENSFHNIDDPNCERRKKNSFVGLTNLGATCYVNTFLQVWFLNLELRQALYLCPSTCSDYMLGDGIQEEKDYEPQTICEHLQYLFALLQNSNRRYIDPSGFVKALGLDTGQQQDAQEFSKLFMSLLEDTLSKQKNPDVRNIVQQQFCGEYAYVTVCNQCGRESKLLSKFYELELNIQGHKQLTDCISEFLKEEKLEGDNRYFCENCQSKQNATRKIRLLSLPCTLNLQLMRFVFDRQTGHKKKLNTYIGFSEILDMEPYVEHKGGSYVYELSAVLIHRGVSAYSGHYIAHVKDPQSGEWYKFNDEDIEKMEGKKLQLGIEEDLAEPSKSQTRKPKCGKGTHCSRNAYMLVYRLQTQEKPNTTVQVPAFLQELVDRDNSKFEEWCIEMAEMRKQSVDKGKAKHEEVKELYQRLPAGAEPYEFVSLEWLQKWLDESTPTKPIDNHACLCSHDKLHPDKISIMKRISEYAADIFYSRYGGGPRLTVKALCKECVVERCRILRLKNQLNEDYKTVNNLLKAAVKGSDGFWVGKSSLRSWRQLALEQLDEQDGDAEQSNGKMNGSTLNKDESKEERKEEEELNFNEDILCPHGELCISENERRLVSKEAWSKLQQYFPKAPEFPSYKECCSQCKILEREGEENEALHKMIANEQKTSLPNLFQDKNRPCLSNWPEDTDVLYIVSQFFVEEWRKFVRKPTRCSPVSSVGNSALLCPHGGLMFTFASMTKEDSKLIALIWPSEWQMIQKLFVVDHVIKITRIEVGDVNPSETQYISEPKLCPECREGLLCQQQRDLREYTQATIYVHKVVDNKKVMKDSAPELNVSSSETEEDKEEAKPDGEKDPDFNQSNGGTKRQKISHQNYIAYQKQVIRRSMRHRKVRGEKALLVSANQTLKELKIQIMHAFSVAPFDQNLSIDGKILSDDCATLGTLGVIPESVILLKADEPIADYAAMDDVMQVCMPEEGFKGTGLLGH
How it was run: as §1

USP5 = target: T4, USP5 (UniProt P45974)
T4 sequence (whole entry): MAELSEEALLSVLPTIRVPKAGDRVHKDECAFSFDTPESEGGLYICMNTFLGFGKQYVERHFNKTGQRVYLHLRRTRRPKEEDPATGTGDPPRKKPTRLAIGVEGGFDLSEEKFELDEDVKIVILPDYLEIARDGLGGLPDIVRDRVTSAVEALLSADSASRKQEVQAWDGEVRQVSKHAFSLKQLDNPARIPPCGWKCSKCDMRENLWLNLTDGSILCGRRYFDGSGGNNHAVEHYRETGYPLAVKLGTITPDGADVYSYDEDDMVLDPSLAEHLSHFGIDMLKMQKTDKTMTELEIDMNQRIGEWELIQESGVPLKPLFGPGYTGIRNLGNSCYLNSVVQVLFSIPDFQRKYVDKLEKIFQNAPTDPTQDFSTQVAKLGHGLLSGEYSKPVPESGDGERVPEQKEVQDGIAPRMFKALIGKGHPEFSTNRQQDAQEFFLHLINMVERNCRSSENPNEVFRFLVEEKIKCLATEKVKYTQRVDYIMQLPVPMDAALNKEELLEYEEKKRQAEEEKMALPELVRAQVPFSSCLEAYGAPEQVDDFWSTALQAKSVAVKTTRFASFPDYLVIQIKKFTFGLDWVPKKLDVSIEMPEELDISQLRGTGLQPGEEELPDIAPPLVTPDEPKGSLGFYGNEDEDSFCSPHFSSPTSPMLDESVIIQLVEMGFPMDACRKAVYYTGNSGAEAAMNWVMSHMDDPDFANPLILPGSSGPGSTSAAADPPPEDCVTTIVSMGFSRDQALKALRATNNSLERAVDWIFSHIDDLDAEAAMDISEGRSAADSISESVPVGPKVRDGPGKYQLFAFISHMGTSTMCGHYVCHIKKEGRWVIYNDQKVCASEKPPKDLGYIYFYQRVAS
How it was run: as §1

USP54 = USP54 (UniProt Q70EL1)
USP54, sequence (Q70EL1 whole entry): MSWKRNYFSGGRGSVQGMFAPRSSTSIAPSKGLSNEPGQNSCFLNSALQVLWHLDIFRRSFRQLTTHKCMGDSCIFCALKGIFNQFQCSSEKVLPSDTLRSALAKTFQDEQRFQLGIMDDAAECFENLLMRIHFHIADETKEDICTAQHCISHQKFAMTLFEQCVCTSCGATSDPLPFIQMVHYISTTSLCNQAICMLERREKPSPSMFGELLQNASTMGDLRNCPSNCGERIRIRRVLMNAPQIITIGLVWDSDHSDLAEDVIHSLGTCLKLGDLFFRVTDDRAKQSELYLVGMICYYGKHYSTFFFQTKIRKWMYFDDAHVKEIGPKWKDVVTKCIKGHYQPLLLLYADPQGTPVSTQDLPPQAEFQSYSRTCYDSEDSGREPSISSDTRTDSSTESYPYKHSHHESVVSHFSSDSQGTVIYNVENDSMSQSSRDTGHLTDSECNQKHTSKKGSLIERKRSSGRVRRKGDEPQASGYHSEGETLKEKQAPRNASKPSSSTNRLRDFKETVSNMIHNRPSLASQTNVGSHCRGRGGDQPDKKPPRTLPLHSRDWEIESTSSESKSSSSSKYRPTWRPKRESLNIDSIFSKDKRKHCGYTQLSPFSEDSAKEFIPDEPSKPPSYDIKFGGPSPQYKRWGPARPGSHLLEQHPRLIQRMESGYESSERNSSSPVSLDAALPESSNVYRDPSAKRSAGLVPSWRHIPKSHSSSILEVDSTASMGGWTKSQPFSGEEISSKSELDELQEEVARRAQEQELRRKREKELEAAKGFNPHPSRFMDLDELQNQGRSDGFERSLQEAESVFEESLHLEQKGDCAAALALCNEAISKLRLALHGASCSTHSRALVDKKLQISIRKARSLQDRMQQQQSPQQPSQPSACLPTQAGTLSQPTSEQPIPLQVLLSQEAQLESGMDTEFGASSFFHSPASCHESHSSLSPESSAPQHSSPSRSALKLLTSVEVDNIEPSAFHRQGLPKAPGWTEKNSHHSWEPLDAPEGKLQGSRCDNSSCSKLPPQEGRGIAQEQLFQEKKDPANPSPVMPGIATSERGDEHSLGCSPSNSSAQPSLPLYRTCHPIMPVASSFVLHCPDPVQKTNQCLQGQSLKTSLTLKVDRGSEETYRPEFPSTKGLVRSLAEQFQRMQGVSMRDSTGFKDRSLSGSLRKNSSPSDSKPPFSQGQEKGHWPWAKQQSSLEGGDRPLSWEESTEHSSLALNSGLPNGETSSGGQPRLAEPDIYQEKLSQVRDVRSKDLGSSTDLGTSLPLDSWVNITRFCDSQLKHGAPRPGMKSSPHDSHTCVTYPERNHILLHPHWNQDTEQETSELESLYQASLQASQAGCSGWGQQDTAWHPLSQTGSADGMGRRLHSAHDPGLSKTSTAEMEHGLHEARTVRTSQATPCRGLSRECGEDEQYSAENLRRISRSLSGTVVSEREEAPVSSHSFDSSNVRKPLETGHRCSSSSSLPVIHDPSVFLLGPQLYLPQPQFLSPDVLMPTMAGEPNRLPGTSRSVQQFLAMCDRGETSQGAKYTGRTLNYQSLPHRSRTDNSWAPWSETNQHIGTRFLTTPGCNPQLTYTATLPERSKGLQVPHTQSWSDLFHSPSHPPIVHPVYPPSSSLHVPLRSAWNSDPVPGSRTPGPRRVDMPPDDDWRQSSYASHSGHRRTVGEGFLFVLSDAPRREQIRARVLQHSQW
How it was run: as §1

USP7 = USP7 (UniProt Q93009)
USP7, sequence (Q93009 whole entry, looked up): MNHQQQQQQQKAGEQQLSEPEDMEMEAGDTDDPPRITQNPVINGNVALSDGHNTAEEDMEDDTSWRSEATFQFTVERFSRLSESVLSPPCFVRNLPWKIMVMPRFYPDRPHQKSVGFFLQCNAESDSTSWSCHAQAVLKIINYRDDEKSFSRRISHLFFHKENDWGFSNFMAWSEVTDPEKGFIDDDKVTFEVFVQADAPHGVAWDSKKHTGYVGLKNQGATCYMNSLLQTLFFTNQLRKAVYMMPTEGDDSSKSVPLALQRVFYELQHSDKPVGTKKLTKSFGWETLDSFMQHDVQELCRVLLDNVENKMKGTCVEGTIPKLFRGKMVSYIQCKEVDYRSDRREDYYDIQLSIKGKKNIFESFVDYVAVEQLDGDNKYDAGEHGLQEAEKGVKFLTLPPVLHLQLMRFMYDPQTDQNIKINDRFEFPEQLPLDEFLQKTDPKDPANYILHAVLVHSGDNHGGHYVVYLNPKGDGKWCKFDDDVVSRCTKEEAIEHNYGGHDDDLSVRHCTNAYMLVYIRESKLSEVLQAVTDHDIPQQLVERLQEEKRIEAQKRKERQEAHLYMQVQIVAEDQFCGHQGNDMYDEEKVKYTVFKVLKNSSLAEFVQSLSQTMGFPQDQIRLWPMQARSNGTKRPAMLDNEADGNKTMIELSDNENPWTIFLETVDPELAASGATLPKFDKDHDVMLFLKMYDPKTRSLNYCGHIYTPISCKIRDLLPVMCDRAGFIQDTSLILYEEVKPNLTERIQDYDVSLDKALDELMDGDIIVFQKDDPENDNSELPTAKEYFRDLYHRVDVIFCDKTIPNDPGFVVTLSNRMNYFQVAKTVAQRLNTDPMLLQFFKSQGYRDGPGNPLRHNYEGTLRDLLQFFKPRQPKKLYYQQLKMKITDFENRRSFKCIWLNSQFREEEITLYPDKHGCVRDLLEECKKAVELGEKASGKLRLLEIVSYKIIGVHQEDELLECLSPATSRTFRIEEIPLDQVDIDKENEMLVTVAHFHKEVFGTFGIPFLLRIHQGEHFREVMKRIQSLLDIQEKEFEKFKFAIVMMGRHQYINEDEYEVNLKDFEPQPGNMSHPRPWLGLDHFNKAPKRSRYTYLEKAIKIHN
How it was run: as §1

USP8 = target: T5, USP8 (UniProt P40818)
T5 sequence (whole entry): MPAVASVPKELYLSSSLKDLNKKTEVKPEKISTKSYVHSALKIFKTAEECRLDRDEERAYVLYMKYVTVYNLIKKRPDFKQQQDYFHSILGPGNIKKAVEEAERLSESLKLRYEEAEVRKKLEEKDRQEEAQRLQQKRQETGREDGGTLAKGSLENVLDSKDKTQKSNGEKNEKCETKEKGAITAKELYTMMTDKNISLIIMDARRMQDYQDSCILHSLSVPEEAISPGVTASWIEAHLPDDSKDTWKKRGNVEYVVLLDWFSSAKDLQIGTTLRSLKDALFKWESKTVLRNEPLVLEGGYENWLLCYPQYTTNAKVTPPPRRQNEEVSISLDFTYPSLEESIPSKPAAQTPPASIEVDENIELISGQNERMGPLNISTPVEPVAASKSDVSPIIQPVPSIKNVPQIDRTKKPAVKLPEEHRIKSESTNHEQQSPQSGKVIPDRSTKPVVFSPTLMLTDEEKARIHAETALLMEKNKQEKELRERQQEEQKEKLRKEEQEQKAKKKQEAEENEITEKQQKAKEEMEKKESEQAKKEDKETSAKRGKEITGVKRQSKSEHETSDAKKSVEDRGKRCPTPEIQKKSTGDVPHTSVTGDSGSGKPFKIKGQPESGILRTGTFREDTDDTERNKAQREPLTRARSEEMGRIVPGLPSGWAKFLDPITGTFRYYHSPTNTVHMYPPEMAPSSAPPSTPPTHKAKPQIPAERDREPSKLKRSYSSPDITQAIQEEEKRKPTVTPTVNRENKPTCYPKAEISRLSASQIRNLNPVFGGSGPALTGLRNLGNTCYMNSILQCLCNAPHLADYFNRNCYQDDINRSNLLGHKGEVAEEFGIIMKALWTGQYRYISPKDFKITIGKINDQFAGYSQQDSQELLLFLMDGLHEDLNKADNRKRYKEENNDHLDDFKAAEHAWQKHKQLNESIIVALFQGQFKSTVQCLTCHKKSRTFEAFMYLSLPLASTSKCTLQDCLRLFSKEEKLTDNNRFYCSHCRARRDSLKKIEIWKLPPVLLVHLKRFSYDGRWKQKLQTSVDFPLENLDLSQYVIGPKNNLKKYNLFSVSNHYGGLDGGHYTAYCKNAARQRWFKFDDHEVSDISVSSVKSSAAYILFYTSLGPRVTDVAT
How it was run: as §1

Measured: log2 ratio of Biotin-Ahx-Ub-VS probe labelling

O=C(CCl)NC(Cn1ccccc1=O)c1ccccc1 (stereo not drawn)
inactive: USP42 -0.346 | USP46 0.258 | USP47 -0.4 | USP48 0.0761 | USP5 0.132 | USP54 0.317 | USP7 -0.205 | USP8 -0.0535
